Laboratory results reported in the supplement of paper PMC7156485.
± gives the standard deviation of the averaged measurements.

Key:
Conditions in all cases: concentration: 10 µM; 24 h
HCC1569 [1] = experiment: cell number relative to DMSO (% of DMSO); higher = more cells (less growth inhibition / toxicity)
In short: (§1)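 Using 384-well plates with 800 cells per well in RPMI plus 10% FBS, HCC1569 and TDF cells were exposed to compounds at 10 µM, in triplicate, for 24 h at 37 °C. Imaging of six fields per well at ×10 followed H1.0 and DAPI staining. The reported quantity, H1.0 nuclear intensity or cell number, is a median of replicates given as percent of the plate control, and HCC1569 values were smoothed for positional effects.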

TDF [2] = experiment: as above
In short: as §1

TDF [3] = experiment: H1.0 immunofluorescence intensity relative to DMSO (% of DMSO); higher = stronger H1.0 induction, active = 120 or more
In short: as §1

HCC1569 [4] = experiment: H1.0 immunofluorescence intensity relative to DMSO (% of DMSO); higher = stronger H1.0 induction, active = 140 or more
In short: as §1
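Throughout, for H1.0 immunofluorescence intensity relative to DMSO: TDF is a line of transformed human dermal fibroblasts of mesenchymal origin.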
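Throughout, for cell number relative to DMSO: TDF denotes transformed human dermal fibroblasts of mesenchymal origin.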

| SMILES | cell number (HCC1569 [1]) | cell number (TDF [2]) | H1.0 immunofluorescence intensity (TDF [3]) | H1.0 immunofluorescence intensity (HCC1569 [4]) |
| --- | --- | --- | --- | --- |
| NC(CCCCCP(=O)(O)O)C(=O)O (racemic) | 102 | 105 | 96.9 (inactive) | 98.4 (inactive) |
| CN1C2CCC1CC(OC(=O)c1cc(Cl)cc(Cl)c1)C2 (stereo unspecified) [3-Tropanyl-3,5-dichlorobenzoate] | 100 | 106 | 102 (inactive) | 108 (inactive) |
| CC1OC(OC2CC(O)C3(CO)C4C(O)CC5(C)C(C6COC(=O)C6)CCC5(O)C4CCC3(O)C2)C(O)C(O)C1O (stereo unspecified) [Dihydroouabain] | 61.7 | 43.7 | 104 (inactive) | 82.2 (inactive) |
| Cl.O=C(CCCN1CCC2(CC1)C(=O)NCN2c1ccccc1)c1ccc(F)cc1 [Spiperone hydrochloride] | 105 | 87.3 | 116 (inactive) | 99.6 (inactive) |
| NCC1(CC(=O)O)CCCCC1 [Gabapentin] | 104 ± 4.7 | 108 ± 6.5 | 94.7 (inactive) | 93.5 (inactive) |
| CC1(C(=O)O)CCCC2(C)c3cc(O)ccc3CCC12 (stereo unspecified) [Podocarpic acid] | 100 | 102 | 101 (inactive) | 85.3 (inactive) |
| CC(=O)OCC1=CC2C3C(C)(C)C3(OC(=O)Cc3ccccc3)CC(C)C2(O)C2C=C(C)C(=O)C2(O)C1 (stereo unspecified) [12-Deoxyphorbol 13-phenylacetate 20-acetate] | 90.8 | 74 | 105 (inactive) | 137 (inactive) |
| CS(=O)CCCCN=C=S (stereo unspecified) [1-isothiocyanato-4-(methylsulfinyl)butane] | 99.7 | 94.9 | 93.7 (inactive) | 89.6 (inactive) |
| NC(Cc1cc(O)c(O)cc1O)C(=O)O (racemic) [6-Hydroxy-DL-DOPA] | 98.2 | 96.2 | 97 (inactive) | 93.8 (inactive) |
| NC(N)=NOCC[C@H](N)C(=O)O.O=S(=O)(O)O [L-Canavanine sulfate] | 101 | 81.3 | 107 (inactive) | 107 (inactive) |
| COc1ccc(C(=O)OC2CCC3(C)C4CCC5C6(O)CC(O)C7(O)C(CN8CC(C)CCC8C7(C)O)C6(O)CC53OC24O)cc1OC (stereo unspecified) [Veratridine] | 107 | 97.2 | 96.7 (inactive) | 81.9 (inactive) |
| Cl.c1ccc2sc(C3(N4CCCCC4)CCCCC3)cc2c1 [BTCP hydrochloride] | 100 | 106 | 88.2 (inactive) | 96.6 (inactive) |
| O=C(O)C=CC(=O)O.O=C(O)C=CC(=O)O.c1ccc2nc(N3CCNCC3)ccc2c1 [Quipazine dimaleate] | 97.5 | 103 | 90 (inactive) | 112 (inactive) |
| CN1CCC2(CCN3CCc4c(oc5ccccc45)C3C2)N(C)C1=O.Cl (stereo unspecified) | 102 | 91 | 95 (inactive) | 110 (inactive) |
| CC=C(C)C(=O)OC1C(C)=C2C(C1OC(=O)CCCCCCC)C(C)(OC(C)=O)CC(OC(=O)CCC)C1(O)C2OC(=O)C1(C)O (stereo unspecified) [Thapsigargin] | 62.4 | 44.2 | 130 (active) | 195 (active) |
| Cl.NCCc1ccc(S(=O)(=O)F)cc1 [4-(2-Aminoethyl)benzenesulfonyl fluoride hydrochloride] | 100 | 107 | 93.2 (inactive) | 88.6 (inactive) |
| COc1ccc2c(c[n+](C)c3c4cc5c(cc4ccc23)OCO5)c1OC.[Cl-] [Chelerythrine Chloride] | 90.9 | 98.2 | 94 (inactive) | 123 (inactive) |
| Cl.O=C1CCC2(O)C3Cc4ccc(O)c5c4C2(CCN3CC2CC2)C1O5 (stereo unspecified) [Naltrexone hydrochloride] | 103 | 115 | 90.8 (inactive) | 96 (inactive) |
| CCCN(CCC)C1Cc2cc(OC)c(OC)cc2C1.O=C(O)C=CC(=O)O | 103 | 107 | 97.7 (inactive) | 102 (inactive) |
| CCC1CN2CCc3cc(OC)c(OC)cc3C2CC1CC1NCCc2cc(OC)c(OC)cc21.Cl.Cl (stereo unspecified) [Emetine dihydrochloride hydrate] | 57.5 | 20.6 | 114 (inactive) | 99 (inactive) |
| CCCCCC(C=CC=CCCCCCCCCCC(=O)O)OO (stereo unspecified) | 111 | 92.8 | 94.4 (inactive) | 103 (inactive) |
| CCCCCCCCCCCCCCCC(=O)OCC(COP(=O)([O-])OCC[N+](C)(C)C)OC(C)=O (stereo unspecified) | 102 | 102 | 98.7 (inactive) | 101 (inactive) |
| C=CCN1CCC23c4c5ccc(O)c4OC2C(=NN=C2CCC4(O)C6Cc7ccc(O)c8c7C4(CCN6CC=C)C2O8)CCC3(O)C1C5.Cl.Cl (stereo unspecified) [Naloxonazine dihydrochloride] | 77.5 | 62.9 | 126 (active) | 121 (inactive) |
| Cc1[nH]c2ccc(Cl)cc2c1C1=CCNCC1.Cl | 99.8 | 93.5 | 107 (inactive) | 120 (inactive) |
| CN1CC(NS(=O)(=O)N(C)C)CC2c3cccc4c3c(cn4C)CC21 (stereo unspecified) [Mesulergine] | 100 | 103 | 93.4 (inactive) | 120 (inactive) |

| SMILES | cell number (HCC1569 [1]) | cell number (TDF [2]) | H1.0 immunofluorescence intensity (TDF [3]) | H1.0 immunofluorescence intensity (HCC1569 [4]) |
| --- | --- | --- | --- | --- |
| Cc1o[nH]c(=O)c1CC(N)C(=O)O (racemic) | 103 | 101 | 96.3 (inactive) | 87.9 (inactive) |
| O=C1C=CC(=O)C=C1 [p-Benzoquinone] | 100 | 99.8 | 93.1 (inactive) | 93.3 (inactive) |
| COc1ccc(CC2NCCc3cc(OC)c(OC)cc32)cc1OC.Cl (stereo unspecified) | 99.3 | 109 | 94.3 (inactive) | 80.5 (inactive) |
| CC12CCC3C(CCC4=C(O)C(=O)CCC43C)C1CCC2=O (stereo unspecified) [Formestane] | 105 | 98.1 | 98.3 (inactive) | 111 (inactive) |
| CC1CCC2(NC1)OC1CC3C4CCC5CC(O)CCC5(C)C4CCC3(C)C1C2C (stereo unspecified) [Tomatidine] | 104 | 102 | 99.2 (inactive) | 83.5 (inactive) |
| CC(N)Cc1c[nH]c2ccc(OCc3cccs3)cc12.Cl (stereo unspecified) | 102 | 115 | 87.9 (inactive) | 92.8 (inactive) |
| CC(C)C1(NC(=O)C2CC3c4cccc5[nH]cc(c45)CC3N(C)C2)OC2(O)C3CCCN3C(=O)C(Cc3ccccc3)N2C1=O.CS(=O)(=O)O (stereo unspecified) [Dihydroergocristine methanesulfonate] | 91.8 | 109 | 106 (inactive) | 126 (inactive) |
| CC1CCC2C(C)C3C(CC4C5CC=C6CC(OC7OC(CO)C(O)C(OC8OC(CO)C(O)C(O)C8O)C7OC7OC(C)C(O)C(O)C7O)CCC6(C)C5CCC43C)N2C1 (racemic) | 103 | 101 | 97.4 (inactive) | 86 (inactive) |
| COc1cc2c(cc1OC)C(C)NCC2 (stereo unspecified) [Salsolodine] | 105 | 97.2 | 88.7 (inactive) | 86.3 (inactive) |
| CC1=C(O)C(=O)C=C2C1=CC=C1C2(C)CCC2(C)C3CC(C)(C(=O)O)CCC3(C)CCC12C (stereo unspecified) [Celastrol] | 38 | 64 | 120 (inactive) | 114 (inactive) |
| CP(=O)([O-])C1=CC[NH2+]CC1 | 96.6 | 98.6 | 91.8 (inactive) | 102 (inactive) |
| CC1CCCC(O)CCCCCc2cc(O)cc(O)c2C(=O)O1 (stereo unspecified) | 102 | 93.5 | 91.8 (inactive) | 99.2 (inactive) |
| CC(C)CC(NP(=O)([O-])OC1OC(C)C(O)C(O)C1O)C(=O)NC(Cc1c[nH]c2ccccc12)C(=O)[O-].[Na+].[Na+] (stereo unspecified) [Phosphoramidon disodium] | 99.6 | 110 | 90.6 (inactive) | 102 (inactive) |
| Cl.Cl.Clc1cccc(N2CCNCC2)c1 [1-(3-Chlorophenyl)piperazine dihydrochloride] | 83.5 | 87.5 | 105 (inactive) | 100 (inactive) |
| Nc1ncnc2c1ccn2C1OC(CO)C(O)C1O (stereo unspecified) [Tubericidin] | 42.7 | 32.3 | 118 (inactive) | 70.1 (inactive) |
| COC(=O)C(N)CCCN=C(N)N[N+](=O)[O-].Cl [NG-Nitro-L-arginine methyl ester hydrochloride] | 103 | 109 | 89.9 (inactive) | 92.5 (inactive) |
| CC(C)CC1C(=O)N2CCCC2C2(O)OC(NC(=O)C3C=C4c5cccc6[nH]c(Br)c(c56)CC4N(C)C3)(C(C)C)C(=O)N12.CS(=O)(=O)O (stereo unspecified) [Bromocriptine mesylate] | 99.5 ± 2.3 | 102.8 ± 0.3 | 94.1 (inactive) | 102 (inactive) |
| Cl.c1ccc2c(c1)OCC(C1=NCCN1)O2 (stereo unspecified) [Idazoxan hydrochloride] | 102 | 98.8 | 99.6 (inactive) | 99 (inactive) |
| COC1C(O)C(C)OC(OC2C(Oc3cccc4c(O)c5c(=O)oc6ccc(C)c7c(=O)oc(c34)c5c67)OC(C)C(O)C2O)C1O (stereo unspecified) [Chartreusin] | 105 | 99.3 | 100 (inactive) | 108 (inactive) |
| COc1cccc(C2(O)CCCCC2CN(C)C)c1 (stereo unspecified) [Tramadol] | 100 | 97.7 | 99.3 (inactive) | 109 (inactive) |
| CN(c1nc2ccccc2s1)C1CCN(CC(O)COc2ccc(F)c(F)c2)CC1.Cl.Cl (stereo unspecified) | 84.8 | 88.9 | 99 (inactive) | 141 (active) |
| CC(C)(C)NCC(O)c1ccccc1Cl.Cl (stereo unspecified) [Tulobuterol hydrochloride] | 101 | 110 | 89.1 (inactive) | 96.4 (inactive) |
| CN1C2CC(=O)CC1C(O)C2 (stereo unspecified) [6-Hydroxytropinone] | 103 | 111 | 88.5 (inactive) | 89.2 (inactive) |
| Cl.Oc1ccc2c3c1OC1c4[nH]c5ccccc5c4CC4(O)C(C2)N(CC2CC2)CCC314 (stereo unspecified) [Naltrindole hydrochloride] | 101 | 99.3 | 96.4 (inactive) | 114 (inactive) |
